Inconclusive results are not listed. Active and inactive are the calls of the source. Unless noted, the call rests on the fitted dose curve; in most records, active means well fitted curve in the direction sought with a large enough effect in the repeat runs; inconclusive means weak or mixed curves; inactive means no such curve, though single readings can be large; an effect the other way counts as inactive or inconclusive.
Key:
[1] = biological target: Aryl hydrocarbon receptor (Homo sapiens) (UniProt P35869); assay: qHTS assay to identify small molecule that activate the aryl hydrocarbon receptor (AhR) signaling pathway (AID 743085);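 further: HG2L7.5c1 human HepG2 liver cells with stably integrated DRE-driven firefly reporter; series mostly up to about 70 µM; nearly all actives have a fitted effect of over 15% in size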
Aryl hydrocarbon receptor (Homo sapiens), sequence (P35869 whole entry, looked up): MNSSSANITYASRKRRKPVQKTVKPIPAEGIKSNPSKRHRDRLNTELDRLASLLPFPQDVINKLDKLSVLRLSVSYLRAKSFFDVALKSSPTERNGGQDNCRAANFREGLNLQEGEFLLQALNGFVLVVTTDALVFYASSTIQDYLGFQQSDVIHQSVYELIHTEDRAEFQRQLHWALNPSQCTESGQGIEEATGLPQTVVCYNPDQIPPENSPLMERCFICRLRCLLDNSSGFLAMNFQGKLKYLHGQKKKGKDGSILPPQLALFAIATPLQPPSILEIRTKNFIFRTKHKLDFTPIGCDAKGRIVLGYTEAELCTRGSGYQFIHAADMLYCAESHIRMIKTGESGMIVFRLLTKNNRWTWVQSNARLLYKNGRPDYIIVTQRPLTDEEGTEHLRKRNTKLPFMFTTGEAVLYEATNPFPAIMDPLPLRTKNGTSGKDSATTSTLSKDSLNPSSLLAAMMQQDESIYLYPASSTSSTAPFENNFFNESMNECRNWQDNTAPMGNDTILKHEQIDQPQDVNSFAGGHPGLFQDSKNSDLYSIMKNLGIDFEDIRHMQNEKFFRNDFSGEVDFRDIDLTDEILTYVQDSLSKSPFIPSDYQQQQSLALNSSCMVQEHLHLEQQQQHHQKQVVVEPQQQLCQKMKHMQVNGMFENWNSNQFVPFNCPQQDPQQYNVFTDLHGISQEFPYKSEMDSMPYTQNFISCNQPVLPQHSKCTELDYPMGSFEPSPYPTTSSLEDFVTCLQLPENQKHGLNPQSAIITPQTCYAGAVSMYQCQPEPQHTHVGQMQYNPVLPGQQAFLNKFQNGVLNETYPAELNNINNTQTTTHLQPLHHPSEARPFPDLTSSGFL
Summary of the method: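 HepG2 cells stably carrying a 20-DRE firefly luciferase reporter (HG2L7.5c1) treated with compound for 24 hr at 37C. Luciferase read by ONE-Glo luminescence, with CellTiter-Fluor viability read first.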

[2] = qHTS assay to identify small molecule that activate the aryl hydrocarbon receptor (AhR) signaling pathway - cell viability counter screen (AID 743086);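 further: HepG2 liver cells carrying the AhR DRE luciferase reporter; series mostly up to about 70 µM; nearly all actives have a fitted effect of over 45% in size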
Summary of the method: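 HepG2-AhR-luc (HG2L7.5c1) cells, 4000/well, treated 24 h at 37 C with compound; viability measured as CellTiter-Fluor fluorescence after 30 min in the same wells as the luciferase read.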

[3] = biological target: Peroxisome proliferator-activated receptor gamma (Homo sapiens) (UniProt P37231); assay: qHTS assay to identify small molecule agonists of the peroxisome proliferator-activated receptor gamma (PPARg) signaling pathway (AID 743094; active means well fitted activation curve with a large enough effect in the signal ratio in the repeat runs, not every such curve was filed as active; the % refers to the signal ratio)
Peroxisome proliferator-activated receptor gamma (Homo sapiens), sequence (P37231 whole entry, looked up): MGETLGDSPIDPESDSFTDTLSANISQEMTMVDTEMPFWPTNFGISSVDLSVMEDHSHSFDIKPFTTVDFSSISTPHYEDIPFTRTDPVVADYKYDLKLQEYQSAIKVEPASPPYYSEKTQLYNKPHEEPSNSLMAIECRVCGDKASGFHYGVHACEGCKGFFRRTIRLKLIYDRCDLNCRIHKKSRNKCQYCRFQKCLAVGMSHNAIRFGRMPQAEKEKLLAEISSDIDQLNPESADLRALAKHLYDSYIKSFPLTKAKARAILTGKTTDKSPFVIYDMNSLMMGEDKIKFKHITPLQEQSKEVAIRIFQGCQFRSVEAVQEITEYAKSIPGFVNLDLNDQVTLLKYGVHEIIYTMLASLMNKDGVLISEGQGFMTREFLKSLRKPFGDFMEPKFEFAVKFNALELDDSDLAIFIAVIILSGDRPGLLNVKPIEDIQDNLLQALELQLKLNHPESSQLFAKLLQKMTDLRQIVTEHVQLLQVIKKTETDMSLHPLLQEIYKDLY
Summary of the method: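 Compounds dissolved in DMSO were added to PPARg UAS-bla HEK293H cells for 17 h at 37C, and reporter expression was quantified by fluorescence intensity after 1 h with LiveBLAzer B/G FRET substrate.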

[4] = biological target: Peroxisome proliferator-activated receptor gamma (Homo sapiens) (UniProt P37231); assay: qHTS assay to identify small molecule antagonists of the peroxisome proliferator-activated receptor gamma (PPARg) signaling pathway (AID 743191; calls by dose curve; further: series mostly up to about 63 µM; nearly all actives have a fitted effect of over 30% in size)
Summary of the method: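 GeneBLAzer PPARg UAS-bla HEK293H cells, 5 h post-plating, exposed to compounds 17 h at 37C. LiveBLAzer B/G FRET substrate added for 1 h at room temperature; beta-lactamase reporter read by fluorescence intensity.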

[5] = qHTS assay to identify small molecule antagonists of the peroxisome proliferator-activated receptor gamma (PPARg) signaling pathway - cell viability counter screen (AID 743194); further: nearly all actives have a fitted effect of over 55% in size
Summary of the method: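 Cytotoxicity counter screen in PPARg-bla HEK293H cells, same wells as reporter assay. Compounds plus 50 nM rosiglitazone (final) for 17 h at 37 C, then viability read by CellTiter-Glo luminescence.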

[6] = qHTS assay for small molecule agonists of the antioxidant response element (ARE) signaling pathway (AID 743202; active means well fitted activation curve with a large enough effect in the signal ratio in the repeat runs, not every such curve was filed as active; the % refers to the signal ratio)
Summary of the method: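 Agonist mode reporter screen: HepG2 cells with ARE-controlled beta-lactamase are incubated with test compounds for 16 h at 37 C, and beta-lactamase activity is measured as fluorescence of cleaved B/G FRET substrate.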

[7] = qHTS assay for small molecule agonists of the antioxidant response element (ARE) signaling pathway - cell viability counter screen (AID 743203; calls by dose curve; further: nearly all actives have a fitted effect of over 55% in size)
Summary of the method: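 Following 16 hrs of compound treatment at 37C, HepG2 cells with an ARE-controlled beta-lactamase gene were lysed with CellTiter-Glo. Luminescence was read after 30 min at room temperature.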

[8] = qHTS assay for small molecule activators of the heat shock response signaling pathway (AID 743210; active means well fitted activation curve with a large enough effect in the signal ratio in the repeat runs, with a control signal flat, not every such curve was filed as active; the % refers to the signal ratio;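 further: HeLa cells with beta-lactamase reporter driven by heat shock elements; series mostly up to about 63 µM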)
Summary of the method: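 Quantitative high-throughput format using an engineered HeLa line in which heat shock response elements drive beta-lactamase; after 5 h with compound, cells received a B/G FRET substrate and fluorescence was read.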

[9] = biological target: Peroxisome proliferator-activated receptor delta (Homo sapiens) (UniProt Q03181); assay: qHTS assay to identify small molecule agonists of the peroxisome proliferator-activated receptor delta (PPARd) signaling pathway (AID 743212; calls by dose curve)
Peroxisome proliferator-activated receptor delta (Homo sapiens), sequence (Q03181 whole entry, looked up): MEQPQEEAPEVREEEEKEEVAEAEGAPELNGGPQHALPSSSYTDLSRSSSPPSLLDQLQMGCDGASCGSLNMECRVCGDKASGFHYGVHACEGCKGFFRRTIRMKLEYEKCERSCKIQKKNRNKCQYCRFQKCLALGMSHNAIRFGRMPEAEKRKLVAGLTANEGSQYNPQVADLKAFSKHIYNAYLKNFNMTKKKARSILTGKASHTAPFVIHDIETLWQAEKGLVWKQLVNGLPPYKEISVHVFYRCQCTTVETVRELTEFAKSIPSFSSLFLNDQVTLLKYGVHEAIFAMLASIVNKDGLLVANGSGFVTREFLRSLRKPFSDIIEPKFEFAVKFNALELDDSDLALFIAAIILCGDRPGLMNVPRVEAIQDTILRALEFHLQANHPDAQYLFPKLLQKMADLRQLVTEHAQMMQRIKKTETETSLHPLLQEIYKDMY
Summary of the method: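 Quantitative high-throughput agonist screen in a HEK293H beta-lactamase reporter line under UAS control. Compounds in DMSO, at 37 C. Fluorescence read after 2 h with FRET substrate at room temperature.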

[10] = qHTS assay to identify small molecule antagonists of the peroxisome proliferator-activated receptor delta (PPARd) signaling pathway - cell viability counter screen (AID 743213); further: nearly all actives have a fitted effect of over 50% in size
Summary of the method: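 PPARd-bla HEK293H cells (3000/well) got compound plus 300 nM L165041 agonist for 17 h at 37 C. Viability in the same wells came from CellTiter-Glo luminescence after 30 min at room temperature.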

[11] = biological target: Peroxisome proliferator-activated receptor delta (Homo sapiens) (UniProt Q03181); assay: qHTS assay to identify small molecule antagonists of the peroxisome proliferator-activated receptor delta (PPARd) signaling pathway (AID 743215; active means well fitted inhibition curve with a large enough effect in the signal ratio in the repeat runs, not every such curve was filed as active; the % refers to the signal ratio;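 further: cells stimulated with agonist L165041 at 300 nM final during compound exposure; series mostly up to about 62 µM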)
Summary of the method: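 HEK293H UAS-bla, PPARd; agonist L165041 300 nM final with cpd in DMSO; 37 C 17 h; FRET substrate, RT 2 h; fluorescence intensity.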

[12] = qHTS assay to identify small molecule agonists of the farnesoid-X-receptor (FXR) signaling pathway - cell viability counter screen (AID 743218); further: nearly all actives have a fitted effect of over 45% in size
Summary of the method: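 Parallel cytotoxicity test: compound-treated (16 h, 37 C) HEK 293T FXR-bla reporter cells were lysed with CellTiter-Glo and luminescence recorded.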

[13] = biological target: Bile acid receptor (Homo sapiens) (UniProt Q96RI1); assay: qHTS assay to identify small molecule agonists of the farnesoid-X-receptor (FXR) signaling pathway (AID 743220; active means well fitted activation curve with a large enough effect in the signal ratio in the repeat runs, not every such curve was filed as active; the % refers to the signal ratio)
Bile acid receptor (Homo sapiens), sequence (Q96RI1 whole entry, looked up): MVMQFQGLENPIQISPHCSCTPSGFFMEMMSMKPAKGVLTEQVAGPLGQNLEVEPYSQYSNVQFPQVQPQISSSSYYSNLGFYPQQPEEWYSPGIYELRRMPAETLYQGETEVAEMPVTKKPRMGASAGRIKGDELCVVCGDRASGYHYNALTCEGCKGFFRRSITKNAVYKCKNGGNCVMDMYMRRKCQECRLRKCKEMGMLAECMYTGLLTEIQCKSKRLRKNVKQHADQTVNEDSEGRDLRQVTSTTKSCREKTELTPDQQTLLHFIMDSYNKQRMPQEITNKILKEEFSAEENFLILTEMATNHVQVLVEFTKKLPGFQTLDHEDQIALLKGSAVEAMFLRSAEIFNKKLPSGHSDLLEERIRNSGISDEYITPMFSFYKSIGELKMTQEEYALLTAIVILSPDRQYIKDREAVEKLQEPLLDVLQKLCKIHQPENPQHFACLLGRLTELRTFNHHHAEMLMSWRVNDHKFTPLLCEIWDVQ
Summary of the method: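 Beta-lactamase reporter under UAS control in GeneBLAzer FXR HEK 293T cells (5000/well) measured with LiveBLAzer FRET substrate after 2 h at room temperature. Compound exposure lasted 16 h at 37C.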

[14] = qHTS assay to identify small molecule antagonists of the farnesoid-X-receptor (FXR) signaling pathway - cell viability counter screen (AID 743221; active means well fitted cell-killing curve with a large enough effect in the repeat runs, not every such curve was filed as active; further: nearly all actives have a fitted effect of over 50% in size)
Summary of the method: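 GeneBLAzer FXR-UAS-bla HEK 293T cells, compound plus chenodeoxycholic acid (50 uM final), 16 h at 37 C. CellTiter-Glo added to the same wells after the beta-lactamase read; luminescence read after 30 min at room temperature as viability.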

[15] = qHTS assay to identify small molecule agonists of the vitamin D receptor (VDR) signaling pathway - cell viability counter screen (AID 743224); further: series mostly up to about 63 µM; nearly all actives have a fitted effect of over 50% in size
Summary of the method: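 Plated VDR-bla cells (4 h, 37C) received compound, incubated 16 h, then LiveBLAzer substrate 2 h RT; CellTiter-Glo added afterwards, luminescence read at 30 min.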

[16] = qHTS assay to identify small molecule agonists of the peroxisome proliferator-activated receptor delta (PPARd) signaling pathway - cell viability counter screen (AID 743211); further: nearly all actives have a fitted effect of over 55% in size
Summary of the method: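 PPARd-bla HEK293H cells (3000/well) were pre-incubated 5 h at 37 C, then exposed to compound for 17 h at 37 C. After 2 h with LiveBLAzer substrate, CellTiter-Glo was added to the same wells; luminescence read after 30 min at room temperature.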

[17] = biological target: Vitamin D3 receptor (Homo sapiens) (UniProt P11473); assay: qHTS assay to identify small molecule agonists of the vitamin D receptor (VDR) signaling pathway (AID 743222; calls by dose curve)
Vitamin D3 receptor (Homo sapiens), sequence (P11473 whole entry, looked up): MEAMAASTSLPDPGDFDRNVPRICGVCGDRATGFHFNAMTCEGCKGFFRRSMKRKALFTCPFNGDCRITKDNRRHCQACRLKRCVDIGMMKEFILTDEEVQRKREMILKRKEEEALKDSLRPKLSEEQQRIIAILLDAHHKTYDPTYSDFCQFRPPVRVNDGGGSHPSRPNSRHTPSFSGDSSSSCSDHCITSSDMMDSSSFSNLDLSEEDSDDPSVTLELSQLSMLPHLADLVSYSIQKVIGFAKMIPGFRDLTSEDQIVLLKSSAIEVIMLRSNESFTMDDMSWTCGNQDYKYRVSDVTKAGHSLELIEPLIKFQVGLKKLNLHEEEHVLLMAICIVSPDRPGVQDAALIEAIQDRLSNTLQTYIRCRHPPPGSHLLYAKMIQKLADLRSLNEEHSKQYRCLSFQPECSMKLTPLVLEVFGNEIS
Summary of the method: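 In VDR-bla cells, compound-induced beta-lactamase expression is quantified by FRET substrate fluorescence. Treatment lasts 16 h at 37C; substrate develops 2 h at room temperature.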

[18] = qHTS assay for small molecule activators of the heat shock response signaling pathway - cell viability counter screen (AID 743209); further: nearly all actives have a fitted effect of over 50% in size
Summary of the method: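 Readout: CellTiter-Glo luminescence, 30 min at room temperature. System: HSE-bla HeLa cells, 1500/well, plated overnight. Treatment: compounds in DMSO, 5 h at 37 C.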

[19] = biological target: Bile acid receptor (Homo sapiens) (UniProt Q96RI1); assay: qHTS assay to identify small molecule antagonists of the farnesoid-X-receptor (FXR) signaling pathway (AID 743217; active means well fitted inhibition curve with a large enough effect in the signal ratio in the repeat runs, not every such curve was filed as active; the % refers to the signal ratio)
Summary of the method: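 GeneBLAzer FXR-UAS-bla HEK 293T, CDCA-stimulated (50 uM final). Compound treatment 16 h, 37 °C. Detection: beta-lactamase cleavage of B/G FRET substrate, fluorescence.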

[20] = biological target: Vitamin D3 receptor (Homo sapiens) (UniProt P11473); assay: qHTS assay to identify small molecule antagonists of the vitamin D receptor (VDR) signaling pathway (AID 743223; active means well fitted inhibition curve with a large enough effect in the signal ratio in the repeat runs, not every such curve was filed as active; the % refers to the signal ratio)
Summary of the method: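 VDR-bla cells were treated with compound plus 3 nM final 1alpha,25-dihydroxyvitamin D3 for 16 h at 37C. Beta-lactamase reporter read by B/G FRET substrate fluorescence after 2 h at room temperature. qHTS format.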

Measured: Potency

CCC(=O)CC
not listed: [16] | [17] | [18] | [19] | [20]
inactive: all other assays above

CCC(C)OC(C)CC (stereo unspecified)
not listed: [6] | [8] | [10] | [13] | [18] | [19] | [20]
inactive: all other assays above

Cc1ccc(N)cc1S(=O)(=O)O
not listed: [5] | [20]
inactive: all other assays above

CC(O)CC(C)O (stereo unspecified)
not listed: [5] | [12]
inactive: all other assays above

Cc1cc(C)c(C(=O)O)c(C)c1
not listed: [8] | [9] | [11] | [13] | [17] | [18] | [19] | [20]
inactive: all other assays above

CCCCOCC(C)O (stereo unspecified)
not listed: [6] | [9] | [11] | [13] | [19] | [20]
inactive: all other assays above

CN(C)CCN(C)CCO
not listed: [6] | [9] | [11] | [15] | [19]
inactive: all other assays above

O=C=NCC1CCCC(CN=C=O)C1 (stereo unspecified)
not listed: [6] | [9] | [11] | [13] | [14] | [15] | [19]
inactive: all other assays above

C=Cc1ccc(C(C)(C)C)cc1
not listed: [4] | [11] | [12] | [15] | [17] | [19] | [20]
inactive: all other assays above
